A selection: hits, their analogues and other compounds. The true share with any hit is near 9%.
HPGD inh – HPGD (human) dehydrogenase inhibition. hit rate 4.3% among 150,000. Potency, µM, for the others: at the highest dose activity change, negative = inhibition, hits mostly inhibitors. P15428. purified HPGD, NADH fluorescence kinetic, PGE2 substrate; active means well fitted inhibition curve with a large enough effect, not every such curve was filed as active; inconclusive means small, poorly fitted or top-dose-only effect, or another doubt; inactive means no such curve, though single readings can be large or run the other way
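20 nM HPGD preincubated 15 min at room temperature with compound in 50 mM Tris-HCl pH 8, 0.01% Tween 20. Started with 1 mM NAD+ and 30 uM prostaglandin E2; NADH fluorescence (360/450 nm) read 5 times over 30-s intervals, last minus first.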
LMNA splice mod – changes lamin A minigene splicing in HeLa cells | Potency, µM (top dose mostly 46.1 µM), for inactives: top-dose ratio change, negative = inhibition, usual class: inhibitors | HeLa LMNA splicing GFP/RFP minigene ratio, 48 h | hit rate 0.01% among 200,000 | AID 1487; active means well fitted inhibition curve with a large enough effect in the signal ratio, with a control signal flat, not every such curve was filed as active; inconclusive means small, poorly fitted or top-dose-only effect, or effect the other way, or a change in a side signal; the % refers to the signal ratio
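S3 HeLa stable clones carrying a lamin A-EGFP splicing minigene plus DsRed2 were seeded at 600 cells/well in Opti-MEM with 2% FBS, pin-dosed and incubated 48 h at 37°C. Acumen cytometry (488 nm) gave the GFP/RFP total-intensity ratio.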
IMPase Li inh – IMPase inhibition in cells with lithium potentiation; CHO-M1 cells, IP1 TR-FRET (IP-One), carbachol + lithium; Potency, µM (titrated, usually from 59.4 µM), for the others: at the highest dose activity, negative = IMPase inhibition, hits mostly inhibitors; hit rate 0.35% among 210,000;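 further: IP1 builds up when IMPase is blocked and the TR-FRET signal falls; plate controls were basal vehicle for no effect and high inhibitor control for full effect; nearly all actives have a fitted effect of over 50% in size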
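Test compounds were applied to CHO-M1 cells previously cultured for 16–30 h at 2000 per well. A small lithium amount accompanied them; after 30 min at 37C, IP1 was quantified by TR-FRET.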
ALDH1A1 inh – ALDH1A1 (human) enzyme inhibition | P00352 | Purified ALDH1A1, NADH fluorescence, propionaldehyde substrate | Potency, µM (titrated, usually from 75.3 µM), without a hit: at the top dose activity, negative = inhibition, most hits filed as inhibitors | hit rate 7.3% among 220,000 | AID 1030; active means well fitted inhibition curve with a large enough effect, not every such curve was filed as active; inconclusive means small, poorly fitted or top-dose-only effect, or another doubt; inactive means no such curve, though single readings can be large or run the other way;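 further: plate controls were no enzyme wells and a reference inhibitor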
Target sequence (P00352 whole entry, looked up): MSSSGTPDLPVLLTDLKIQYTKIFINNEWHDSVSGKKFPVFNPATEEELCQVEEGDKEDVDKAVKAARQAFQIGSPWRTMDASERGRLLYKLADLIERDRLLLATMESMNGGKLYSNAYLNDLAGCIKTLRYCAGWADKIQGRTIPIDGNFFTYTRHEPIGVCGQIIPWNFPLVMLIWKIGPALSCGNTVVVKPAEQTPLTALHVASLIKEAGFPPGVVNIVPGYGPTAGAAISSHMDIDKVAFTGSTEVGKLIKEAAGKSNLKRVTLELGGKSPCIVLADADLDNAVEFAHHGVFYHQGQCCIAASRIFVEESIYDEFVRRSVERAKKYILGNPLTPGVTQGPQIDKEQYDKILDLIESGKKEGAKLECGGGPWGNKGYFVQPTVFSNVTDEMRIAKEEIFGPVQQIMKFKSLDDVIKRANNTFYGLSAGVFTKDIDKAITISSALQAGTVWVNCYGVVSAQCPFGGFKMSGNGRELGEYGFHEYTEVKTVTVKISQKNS
Luc counter – Kinase-Glo luciferase inhibition (counter-screen); Potency, µM (series often up to 38.3 µM), without a hit: top-dose activity change, negative = inhibition, most hits filed as inhibitors; Q27757; hit rate 0.28% among 200,000; Kinase-Glo luciferase, ATP luminescence, 8 min; further: nearly all actives have a fitted effect of over 60% in size
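Recombinant Kinase-Glo luciferase, 10 uM ATP (linear range), luciferin; imidazole pH 7.2 / KCl / MgCl2 / Tween / BSA buffer; 8 min RT; luminescence.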
The depositor's hits bear a star; ? = inconclusive; nt = not tested or not shown; [ ] = another dose, or the depositor's remark. Unless noted, the call rests on the fitted dose curve; in most records, active means well fitted curve in the direction sought with a large enough effect; inconclusive means small, poorly fitted or top-dose-only effect, or another doubt; inactive means no such curve, though single readings can be large; an effect the other way counts as inactive or inconclusive. Unless noted, on the % scale 0 is the no-effect control and ±100 the full control effect; potency means the concentration at half of the fitted maximal effect.

SMILES	HPGD inh	LMNA splice mod	IMPase Li inh	ALDH1A1 inh	Luc counter
O=S(=O)(Nc1nccs1)c1ccc([As](=O)(O)O)cc1	-9%	nt	-3%	-2%[13.5 µM]	-1%[7.66 µM]
CCC[C@@H]1CC2=CC(=O)CC[C@]2(C)[C@@H]2CC[C@@]3(C)[C@H](CC[C@]3(O)CCC(=O)O)[C@H]12	11%	nt	11%	6%	1%
O=C(O)CCn1cc(C=C2C(=O)NC(=S)NC2=O)c(-c2cccc(Cl)c2)n1	nt	nt	5%	3.5µM*	-7%
C[C@@H]1OC(=O)[C@H]2C[C@H]3CCCC[C@@H]3[C@@H](/C=C/[C@H]3CCC[C@H](C)N3C)[C@@H]12	nt	nt	-24%	-6%	nt
CC(C)(C)C(=O)C1C(=O)c2ccccc2C1=O	-11%	nt	16%	16µM*	nt
CCOC(=O)c1c(/N=C/C2C(=O)NC(=S)NC2=O)sc2c1CCC2	nt	-2%[46 µM]	2%	18µM*	-2%
C[C@H]1CN(C2CCC(C#N)(c3ccc(F)cc3)CC2)CC[C@@]1(C(=O)O)c1ccccc1 (stereo partly specified)	2%	?	-2%	-8%[20.9 µM]	0%[17.1 µM]
CN1C(=O)C(=Cc2ccc(N(C)C)c([N+](=O)[O-])c2)C(=O)N(C)C1=O	nt	nt	-8%	?	1%
Cc1csc(NC(=O)C2CCCN(S(=O)(=O)c3ccc4c(c3)oc(=O)n4C)C2)n1 (stereo unspecified)	8.9µM*	?	3%[38.3 µM]	-15%	1%
NC(CCl)=N[C@H]1CN2CCC1CC2	-2%	nt	-8%	?	-2%[7.66 µM]
O=C(Cn1cc(C(=O)c2ccccc2F)c2ccccc21)NCc1ccco1	-22%	16%	8.9µM*	?	2%
CN(C)CCN(C)CCc1ccc(Cl)c(Cl)c1	-6%	nt	-27%	-11%	1%
CC(=O)[O-].CC(=O)[O-].CC(=O)[O-].[Cr+3]	-7%	nt	-11%	6%	nt
C=CCc1cc(C=C2C(=O)NC(=O)NC2=O)cc(OC)c1OCc1ccc(C(=O)O)cc1	nt	nt	2%	11µM*	-2%
Cc1cc(OC(=O)CCNC(=O)OC(C)(C)C)c2c3c(c(=O)oc2c1)CCC3	?	?	9%[38.3 µM]	1.8µM*	-1%
CCN=C=NCCCN(C)C	0%	nt	-1%	-1%[13.5 µM]	-4%[7.66 µM]
C[C@@H]1O[C@H](O[C@H]2C[C@@H](O)[C@@]3(CO)[C@H]4[C@@H](O)C[C@]5(C)[C@@H](C6=CC(=O)OC6)CC[C@]5(O)[C@H]4CC[C@]3(O)C2)[C@@H](O)[C@H](O)[C@@H]1O	0%	?	nt	-1%[20.9 µM]	-4%[17.1 µM]
Cc1cc(OCc2nn[nH]n2)c2c3c(c(=O)oc2c1)CCCC3	nt	1%	nt	?	nt
CC1=C(C(=O)OC(C)C)[C@]2(C(=O)N(CC(N)=O)c3ccccc32)C(C#N)=C(N)O1	-8%	-15%	-1%	13%	0%
C[C@]1(C(=O)O)CCC[C@]2(C)c3cc(O)ccc3CC[C@@H]12	-13%	nt	14%	2%	1%
NC(=O)C1=CN(C2OC(COP(=O)(O)OP(=O)(O)OC[C@H]3O[C@@H](n4cnc5c(N)ncnc54)[C@H](OP(=O)(O)O)[C@H]3O)C(O)C2O)C=CC1 (stereo partly specified)	-18%	?	6%	14%	-14%
CNC(=O)Oc1ccc2c(c1)C(=O)c1ccccc1CO2	-23%	-3%	38%[38.3 µM]	11µM*	-4%
Cc1ccc(C(=O)NC(=S)NNS(=O)(=O)c2ccc(C)cc2)cc1	16µM*	8%	1%	-11%	1%
CCCCOC(=O)COc1cc(C)cc2oc(=O)c3c(c12)CCC3	-22%	0%	-13%[38.3 µM]	10µM*	-1%
O=C1CN=C(c2ccccc2)c2cc([N+](=O)[O-])ccc2N1	25µM*	?	8%	1%	1%[39.9 µM]
SMILES	HPGD inh	LMNA splice mod	IMPase Li inh	ALDH1A1 inh	Luc counter
Cc1ccc(N2C(=O)NC(=O)/C(=C/C=C/c3ccco3)C2=O)cc1	7.1µM*	?	15%	?	0%
CC/C(=N\Nc1cccc2ccccc12)c1c(O)[nH]c(=O)[nH]c1=O	?	-12%	10%	14µM*	-1%
CN(C)C(Cc1ccccc1)C(=O)c1ccc(-c2ccccc2)cc1 (stereo unspecified)	-27%	-14%	19%[38.3 µM]	?	-3%
O=C(O)/C=C\C(=O)Nc1ccc(Oc2ccc(Br)cc2)cc1	nt	22%[46 µM]	2%	1.4µM*	-2%
O=C(O)/C=C\C(=O)O	-2%	nt	-6%	7%	nt
CC1CCCN(C(=O)c2ccc(N3CC4CC(C3)c3cccc(=O)n3C4)c([N+](=O)[O-])c2)C1 (stereo unspecified)	18µM*	-15%	-1%	7.9µM*	-2%
C=C1C([C@@H](O)C[C@H](C)C2O[C@@]3(CCCCO3)CC[C@H]2C)OC2CC[C@@]3(CC[C@@H](/C=C/[C@@H](C)C4CC(C)=C[C@]5(O4)O[C@H](C[C@@](C)(O)C(=O)O)CCC5O)O3)OC2[C@@H]1O (stereo partly specified)	nt	nt	16%	2%	nt
CSc1ccc(C(=O)C(C)(C)N2CCOCC2)cc1	-7%	3%	31%[38.3 µM]	8.9µM*	0%
CN(CCOc1ccc(C=C2C(=O)NC(=O)NC2=O)cc1)c1ccccn1	nt	nt	9%	?	-2%
c1ccc2cc3c(cc2c1)-c1cccc2cccc-3c12	46%	nt	-21%	?	nt
c1ccc(Nc2ccc3ccccc3c2)cc1	?	nt	-22%	?	nt
COc1ccc(/C=C2/C(=O)NC(=O)N(c3ccc(C)c(C)c3)C2=O)cc1CN1C(=O)c2ccccc2C1=O	10µM*	-9%	26%	7.9µM*	3%
O=C(O)[C@@H]1CSC(c2cccnc2)N1 (stereo partly specified)	-4%	nt	14%	-9%	-1%
O=C(CN1CCCCC1)c1ccccc1F	nt	?	10%	3%	-4%
CC(CCC(=O)O)C1CCC2C3CC[C@@H]4CCCC[C@@]4(C)C3CC[C@@]12C (stereo partly specified)	-7%	?	7%	-1%	1%
CCOC(=O)c1ccccc1C(=O)OCC	-12%	-14%	2%	4%	nt
COc1cc2c(cc1OC)[C@@H]1C(=O)c3ccc(OC)c(CC=C(C)C)c3OC1CO2 (stereo partly specified)	-28%	?	18%	?	0%
CCOC(=O)c1c(C)n(Cc2ccco2)c2ccc(O)cc12	22µM*	-1%	-17%[38.3 µM]	4µM*	1%
C[C@]12CCC3C(C=CC4=CC(=O)CC[C@]43C)C1CC[C@]2(O)CCC(=O)O (stereo partly specified)	-17%	nt	4%	8%	1%
COc1ccc(C(=O)Nc2sc3c(c2C(=O)O)CC(C)(C)OC3)cc1	?	?	-15%	20µM*	-1%

Bioassay records from PubChem BioAssay.
